Measured values: PubChem BioAssay (NCI)
Compounds without any hit were thinned out: in the full panel of roughly 83,000, 20% have a hit.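 Method: cells in 96-well plates; compound added at one concentration; 48 h incubation; percent growth measured; values under 10 scored active.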 Values without a mark were called inactive. Activity calls are given as the source filed them.

Columns and labels:
Experiment in all cases: NCI-60 one-dose screen, 48 h (100 = growth as untreated, 0 = no growth, -100 = all killed)
Conditions in all cases: 10 µM unless noted
NCI-H23 lung = tested on: NCI-H23 lung
NCI-H322M lung = tested on: NCI-H322M lung
HOP-62 NSCLC = tested on: HOP-62 NSCLC
HOP-92 NSCLC = tested on: HOP-92 NSCLC
NCI-H522 lung = tested on: NCI-H522 lung
A549/ATCC NSCLC = tested on: A549/ATCC NSCLC
786-0 renal = tested on: 786-0 renal
COLO 205 colon = tested on: COLO 205 colon
DU-145 prostate = tested on: DU-145 prostate
K-562 leukemia = tested on: K-562 leukemia
MALME-3M melanoma = tested on: MALME-3M melanoma
MDA-MB-231 breast = tested on: MDA-MB-231 breast
RXF 393 renal = tested on: RXF 393 renal
SF-268 CNS = tested on: SF-268 CNS
SF-295 CNS = tested on: SF-295 CNS
SF-539 CNS = tested on: SF-539 CNS
UACC-257 melanoma = tested on: UACC-257 melanoma
M14 melanoma = tested on: M14 melanoma
HCT-15 colon = tested on: HCT-15 colon
NCI-H460 lung = tested on: NCI-H460 lung

| Structure (SMILES) | growth (NCI-H23 lung) [%] | growth (NCI-H322M lung) [%] | growth (HOP-62 NSCLC) [%] | growth (HOP-92 NSCLC) | growth (NCI-H522 lung) | growth (A549/ATCC NSCLC) [%] | growth (786-0 renal) | growth (COLO 205 colon) | growth (DU-145 prostate) | growth (K-562 leukemia) | growth (MALME-3M melanoma) | growth (MDA-MB-231 breast) | growth (RXF 393 renal) | growth (SF-268 CNS) [%] | growth (SF-295 CNS) | growth (SF-539 CNS) | growth (UACC-257 melanoma) [%] | growth (M14 melanoma) | growth (HCT-15 colon) [%] | growth (NCI-H460 lung) [%] |
| --- | --- | --- | --- | --- | --- | --- | --- | --- | --- | --- | --- | --- | --- | --- | --- | --- | --- | --- | --- | --- |
| CCCc1c(C)c2sc(=O)[nH]c2[nH]c1=O | 104 | 111 | 107 | 104% | 96% | 103 | 109% | 113% | 114% | 107% | 108% | 105% | 107% | 99.6 | 108% | 96.7% | 103 | 108% | – | – |
| CCCCc1c(CCC)c(=N)c2ccccc2n1C | 99.2 | 85.3 | 78 | 48.2% | – | 69.8 | 73.8% | 70.5% | 79.9% | 8.23% (active) | – | 43.2% | 90.9% | 81.4 | 9.89% (active) | 74.1% | 30.8 | 55.3% | 44.5 | – |
| COc1cc2cc3c(=O)n4c(cc5cc(OC)ncc54)c(=O)n3c2cn1 | 101 | 97.4 | 95.3 | 114% | 99.2% | 102 | 99.1% | 114% | 106% | 102% | 93.1% | 109% | 106% | 102 | 87.7% | 106% | 110 | 105% | 106 | – |
| O=S1(=O)CCN(Cc2ccccc2)CC1 | 98.4 | 110 | 96.7 | 79.5% | – | 104 | 95.3% | 107% | 103% | 101% | 112% | 105% | 121% | 92.2 | 97% | 95.6% | 105 | 90.3% | – | – |
| Nc1ccc(C2c3ccccc3Oc3ccccc32)cc1 | 99.1 | 99.8 | 91.8 | 93.4% | 89.4% | 97.7 | 105% | 105% | 106% | 82.3% | 106% | 104% | – | 102 | 89% | 111% | 102 | 107% | 99.2 | – |
| NCCNc1nc2ccc(F)cc2c2c(=O)c3cc(F)ccc3sc12 | 70.9 | 60.6 | 56.5 | 17.4% | 30.9% | 43.7 | 58.6% | -52.2% (active) | 7.23% (active) | -44.2% (active) | 99% | 6.98% (active) | 52.3% | 48.9 | 82.3% | 73.6% | 79.4 | 15.7% | 20.9 | – |
| COc1cc(C(=O)Nc2ccc(-c3nc4ccccc4[nH]3)cc2)cc(OC)c1OC | 72.6 | 94.5 | – | 56.4% | 25% | 45.8 | 73.4% | 44.6% | 87.9% | 15.2% | 81.3% | 61.4% | 28% | 55.4 | 9.85% (active) | 34.7% | 78.1 | 43.5% | – | 22.6 |
| Nc1ccc(-c2nn3c(CCC(=O)c4nc5ncccc5[nH]4)nnc3s2)c(O)c1 | 83.1 | 87.5 | 85.7 | 85.4% | 81.2% | 89.6 | 99.2% | 99.6% | 96.5% | 105% | 93% | 71.2% | 84.9% | 73.5 | 97.1% | 89.1% | 101 | 96.5% | 95.8 | – |
| COc1cc(/C=C2\CN(C)C/C(=C\c3cc(CN4CCCCC4)c(O)c(OC)c3)C2=O)cc(CN2CCCCC2)c1O | 34.2 | 43.1 | 65 | 51% | 39.8% | 45.7 | 50.1% | – | 1.15% (active) | 10.2% | 84.6% | 7.14% (active) | 29.7% | 41 | 91.7% | 48.6% | 76.9 | 70.3% | 18.6 | – |
| O=c1c(-c2nc3ccccc3[nH]2)cc2ccccc2n1Cc1cn(Cc2ccc(N3CCOCC3)cc2)nn1 | 76.5 | 68.8 | 16.3 | 75.9% | 28% | 74.8 | 57.1% | 83.7% | 36.9% | 100% | 64.2% | 71.5% | 35.7% | 22.6 | 95.4% | 52.6% | 78.7 | 80.1% | 78.6 | – |
| O=C(CN1C=NC2C(N3CCOCC3)=NC=NC21)c1cccc2ccccc12 (stereo unspecified) | 103 | 98.8 | 99.2 | 90.2% | 90.2% | 90.1 | 101% | 119% | 105% | 107% | 114% | 88.1% | 100% | 84.7 | 102% | 98.9% | 101 | 105% | 95.8 | – |
| Fc1cccc(COc2ccc(Nc3ncnc4onc(-c5ccccc5)c34)cc2)c1 | 18.1 | 23.1 | 33.4 | 46.3% | 5.66% (active) | 19.9 | 8.18% (active) | 8.73% (active) | -29.8% (active) | 12.1% | 41% | 13.8% | -26.6% (active) | 29.2 | 2.77% (active) | -42.4% (active) | 54.8 | -23% (active) | – | – |
| Cc1ccc(S(=O)c2ccc([N+](=O)[O-])c3nonc23)cc1 (stereo unspecified) | 102 | 110 | 112 | 109% | -60.1% (active) | 101 | 102% | -39.7% (active) | 112% | 38.9% | 81.2% | – | 111% | 105 | 119% | 106% | 100 | 104% | 66.5 | – |
| CCOc1ccc(-c2nonc2NC(=O)c2cccc(C)c2)cc1OCC | 78.9 | 93.1 | 96.9 | -8.71% (active) | 84% | 65.4 | 73.9% | 36.8% | 80.5% | 11% | 59.6% | 76.5% | 65.3% | 84.1 | 27.8% | 80.8% | 89.4 | 71.3% | 65.2 | – |
| CC(=O)Nc1nc2c(s1)CCc1c-2cn(S(=O)(=O)c2ccccc2)c1-c1ccccc1 | 82.1 | 79.4 | 101 | 87.4% | – | – | 88.3% | 75.3% | 78.4% | 37.9% | -23.6% (active) | 73.6% | 85% | 71.4 | 43.5% | 93.5% | 93 | 36.9% | 51.9 | 75.3 |
| CCOC(=O)c1ccc(N=Cc2sc(=O)[nH]c2O)cc1 | 98 | 101 | 95.4 | 90.1% | 93.7% | 96.6 | 98.4% | 104% | 103% | 103% | 91.2% | 95.5% | 102% | 88.3 | 94.1% | 94% | 96.9 | 97.9% | 99.1 | – |
| CCC(C)(C)C(=O)O[C@H]1C[C@@H](C)C=C2C=C[C@H](C)[C@H](CC[C@@H]3CC=CC(=O)O3)[C@H]21 | 78 | 103 | 108 | 75.3% | – | 78.7 | 110% | 72.7% | 82.7% | 32.8% | 94.1% | 96.9% | 41.3% | 85.7 | 97.5% | 96.1% | 60.4 | 61.3% | 63.9 | – |
